Compound activity (PubChem)
A selection: hits, their analogues and other compounds. The true share with any hit is near 7.3%.
Luc counter: blocks Kinase-Glo luciferase, a counter-screen artifact; Q27757; Kinase-Glo luciferase, ATP luminescence, 8 min; Potency, µM (titrated, usually from 38.3 µM), usual class: inhibitors; 200,000 compounds, 0.28% hits; AID 1379; note: nearly all actives have a fitted effect of over 60% in size
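Light output from Kinase-Glo luciferase with luciferin and 10 uM ATP in 50 mM imidazole pH 7.2, KCl, MgCl2, Tween 20, BSA; compound pin-delivered, 8-min ambient incubation, then luminescence read.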
NPC1 promoter act: NPC1 promoter activation; Huh7 NPC1 promoter luciferase reporter, 24 h; Potency, µM (highest dose often 9.22 µM), hits mostly activators; 320,000 compounds, 2.4% hits; note: nearly all actives have a fitted effect of over 60% in size
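In 1536-well qHTS, Huh7 cells harboring an NPC1 promoter–luciferase construct received compound for 24 h; activation was quantified by luminescence following luciferase reagent addition.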
Rab9 prom act: activators of Rab9 promoter. Huh7 Rab9 promoter-luciferase reporter, luminescence, 24 h. Potency, µM (highest dose often 9.22 µM), actives largely listed as activators. 320,000 compounds, 2.8% hits. AID 485297; note: nearly all actives have a fitted effect of over 60% in size
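Quantitative HTS format; Huh7 Rab9-luciferase reporter cells (1500/well) receive compound 2 h post-plating, incubate 24 h at 37 °C, then get luciferase reagent for 10 min before luminescence reading.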
ELG1 genotoxic: genotoxicity induction in ELG1-luciferase HEK293T cells | AID 504466 | Potency, µM (series often up to 46 µM), usual class: activators | 330,000 compounds, 1.3% hits | HEK293T ELG1-luciferase reporter, luminescence, 16 h; note: nearly all actives have a fitted effect of over 60% in size
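HEK293T cells expressing luciferase-tagged ELG1 were treated with compound or DMSO for 16 hr at 37°C. Luciferase activity was then read after 30 min with ONE-Glo at room temperature; rising signal flags genetic stress.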
SMN2 splice enh: SMN2 splice variant enhancement; Potency, µM (top dose mostly 46.1 µM), hits mostly activators; HEK293 SMN2-luciferase splicing reporter, luminescence, 30-36 h; 210,000 compounds, 2.8% hits; note: nearly all actives have a fitted effect of over 55% in size
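HEK293 cells carry an SMN2 minigene-luciferase reporter in which exon 7 inclusion puts luciferase in frame. Cells were seeded at 2000 cells/well, attached for 10-12 hours, then exposed to compounds for 30-36 hours at 37C before ONE-Glo luminescence.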
FLuc modulator: firefly luciferase modulation, counter-screen for miR-21 project; P08659; purified FLuc, Km substrates, luminescence inhibition; Potency, µM (doses to about 57.5 µM), hits mostly inhibitors; 360,000 compounds, 6.9% hits; note: nearly all actives have a fitted effect of over 55% in size
Target sequence (P08659 whole entry, looked up): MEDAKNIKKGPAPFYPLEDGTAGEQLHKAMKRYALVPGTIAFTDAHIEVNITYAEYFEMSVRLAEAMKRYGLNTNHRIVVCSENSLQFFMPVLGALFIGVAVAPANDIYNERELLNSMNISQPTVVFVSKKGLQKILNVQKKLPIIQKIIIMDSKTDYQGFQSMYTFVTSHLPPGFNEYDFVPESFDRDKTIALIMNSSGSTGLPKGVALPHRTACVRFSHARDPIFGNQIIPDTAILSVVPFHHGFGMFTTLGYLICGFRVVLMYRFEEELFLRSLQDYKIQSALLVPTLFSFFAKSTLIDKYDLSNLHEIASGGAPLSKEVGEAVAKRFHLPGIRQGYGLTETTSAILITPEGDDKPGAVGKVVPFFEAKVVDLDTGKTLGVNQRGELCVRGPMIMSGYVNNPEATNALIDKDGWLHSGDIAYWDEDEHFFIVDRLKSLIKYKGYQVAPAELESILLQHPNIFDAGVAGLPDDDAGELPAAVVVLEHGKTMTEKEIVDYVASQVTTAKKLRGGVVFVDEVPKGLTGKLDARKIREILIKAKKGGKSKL
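Purified P. pyralis luciferase, 10 nM final, with Km-level 10 uM D-luciferin and 10 uM ATP in 50 mM Tris acetate pH 7.5, 10 mM Mg acetate, 0.01% Tween-20, 0.05% BSA; 6-point qHTS titration about 60 µM downward; luminescence read.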
Of the large screens only hits and unclear results are named; the others gave an inactive call. Calls come from the whole dose curve; as a rule, active = well fitted curve in the direction sought with a large enough effect; inconclusive = small, poorly fitted or top-dose-only effect, or another doubt; inactive = no such curve, though single readings can be large; an effect the other way counts as inactive or inconclusive.

COc1cccc(N2CC(C(=O)Nc3nnc(SCC(=O)Nc4ccc(NC(C)=O)cc4)s3)CC2=O)c1 (configuration not stated)	none (no result: Luc counter, SMN2 splice enh)
CCOC(=O)N1CCN(C(=O)CCSc2ccc(C)cc2)CC1	none
O=C(NCCc1ccccc1)c1cnc2ccccn2c1=O	NPC1 promoter act 0.89µM, Rab9 prom act 0.56µM, SMN2 splice enh 4µM, FLuc modulator 11µM
Oc1ccc(N=Nc2ccc3c(c2)OCCO3)c2cccnc12	FLuc modulator 6µM
CCN(CC)c1ccc(NC(=O)c2cc(Cl)ccc2OC)cc1	FLuc modulator 15µM
Cc1ccc(-n2c(C)cc(-c3csc(N)n3)c2C)cc1	FLuc modulator 10.7µM
Fc1ccc(Nc2nc3ccccc3s2)cc1	NPC1 promoter act inconclusive, Rab9 prom act 2.5µM, ELG1 genotoxic inconclusive, SMN2 splice enh 13µM, FLuc modulator 7.6µM
O=c1ccc(/C=C/c2ccccc2)nn1Cc1ccccc1	none
O=C(O)c1ccc(N/N=C/c2ccc3nccnc3c2)cc1	ELG1 genotoxic inconclusive, FLuc modulator 0.38µM (no result: Luc counter, SMN2 splice enh)
NC(=O)C1CCN(c2ncnc3c2cnn3-c2ccccc2)CC1	none (no result: Luc counter, NPC1 promoter act, Rab9 prom act, ELG1 genotoxic, SMN2 splice enh)
Cc1ccc(NC(=O)CCS(=O)(=O)c2ccc3nc(C)sc3c2)cc1	none (no result: Luc counter, SMN2 splice enh)
CCc1ccc(/C=C/C(=O)c2ccc(N3CCOCC3)cc2)cc1	FLuc modulator 1.5µM
Cc1ccc(N2CCN(C(=O)C3CCN(c4ncnc5c4nc4n5CCCCC4)CC3)CC2)c(C)c1	none (no result: Luc counter, NPC1 promoter act, Rab9 prom act, ELG1 genotoxic, SMN2 splice enh)
CC(C)c1nn2c(=O)cc(COC(=O)c3ccccc3NC(=O)COc3ccccc3)nc2s1	FLuc modulator 21µM (no result: Luc counter, NPC1 promoter act, Rab9 prom act, ELG1 genotoxic, SMN2 splice enh)
Cc1ccc(SC[C@H](c2ccccc2)N2CCN(C)CCC2=O)cc1	NPC1 promoter act inconclusive, Rab9 prom act 2.82µM, ELG1 genotoxic inconclusive, FLuc modulator 15.1µM (no result: Luc counter, SMN2 splice enh)
CCCNC(=O)/C=C/c1ccc(C(C)C)cc1	ELG1 genotoxic inconclusive, SMN2 splice enh inconclusive, FLuc modulator 16.9µM
Cc1cc(C)n2nc(N)c(N=Nc3ccccc3)c2n1	FLuc modulator 15.1µM (no result: Luc counter, SMN2 splice enh)
COc1ccc(C(=O)O)cc1Nc1nc2ccc(C)cc2n2cnnc12	none (no result: Luc counter, NPC1 promoter act, Rab9 prom act, ELG1 genotoxic)
Cc1nn(C(C)(C)C)c(OC(=O)C(C)(C)C)c1Sc1ccccc1	none (no result: Luc counter, NPC1 promoter act, Rab9 prom act, ELG1 genotoxic)
Cc1ccc(Nc2nnc(SCC(=O)Nc3cccnc3Cl)s2)cc1C	FLuc modulator 1.07µM
COc1ccc(-c2cc3ccc(O)c(CN4CCC(C)CC4)c3oc2=O)cc1	none (no result: Luc counter, NPC1 promoter act, Rab9 prom act, ELG1 genotoxic, SMN2 splice enh)
CSC1=NNC(c2ccc(C(C)(C)C)cc2)=NN1	NPC1 promoter act inconclusive, Rab9 prom act inconclusive, FLuc modulator 12µM (no result: Luc counter, SMN2 splice enh)
COc1ccc(NC(=O)Cn2ccn(-c3ccc(C)c(C)c3)c(=O)c2=O)cc1Cl	none (no result: Luc counter, NPC1 promoter act, Rab9 prom act, ELG1 genotoxic, SMN2 splice enh)
Cc1cccc(NC(=O)C2C3CCCCC32)c1 (configuration not stated)	NPC1 promoter act inconclusive, Rab9 prom act inconclusive, ELG1 genotoxic inconclusive, FLuc modulator 19µM (no result: Luc counter, SMN2 splice enh)
CCCOc1ccc(-c2nonc2NC(=O)c2oc3ccc(Cl)cc3c2C)cc1OCCC	none (no result: Luc counter, NPC1 promoter act, Rab9 prom act, ELG1 genotoxic)
CCCSc1nnc2[nH]c(=O)cc(C)n12	none (no result: Luc counter, NPC1 promoter act, Rab9 prom act, ELG1 genotoxic, SMN2 splice enh)
COc1ccc(NC(=O)c2c(C)nn(-c3ccccc3)c2Cl)cc1	FLuc modulator inconclusive (no result: Luc counter, SMN2 splice enh)
COc1ccc(OC)c(C2Nc3c(C)cc(C)cc3-c3cc(C)nn32)c1 (configuration not stated)	none (no result: Luc counter, NPC1 promoter act, Rab9 prom act, ELG1 genotoxic)
CCSc1ncc(Cl)c(C(=O)Nc2ccc(S(=O)(=O)Nc3nccc(C)n3)cc2)n1	none (no result: Luc counter, NPC1 promoter act, Rab9 prom act, ELG1 genotoxic)
Nc1cccc(Nc2ccccc2)c1	none (no result: SMN2 splice enh)
CCOC(=O)Cn1c(=O)n(C2CCCCC2)c2nc(-c3ccc(CC)cc3)nc(C(N)=O)c21	none (no result: Luc counter, NPC1 promoter act, Rab9 prom act, ELG1 genotoxic, SMN2 splice enh)
